Holding throughout (parameters): scale not given: direction of the effect not stated beside the values
In assay [1] the target is Protein translocase subunit SecA (Escherichia coli (strain K12)) (UniProt P10408). Kind of assay: Assay to Identify E. coli SecA ATPase Inhibitors. The assay is classed as functional. As to conditions: 30 µM.
In assay [2] the target is T1, Ubiquitin-activating enzyme e1, putative (Leishmania donovani (strain BPK282A1)) (UniProt E9BSI1).
T1 sequence (whole entry): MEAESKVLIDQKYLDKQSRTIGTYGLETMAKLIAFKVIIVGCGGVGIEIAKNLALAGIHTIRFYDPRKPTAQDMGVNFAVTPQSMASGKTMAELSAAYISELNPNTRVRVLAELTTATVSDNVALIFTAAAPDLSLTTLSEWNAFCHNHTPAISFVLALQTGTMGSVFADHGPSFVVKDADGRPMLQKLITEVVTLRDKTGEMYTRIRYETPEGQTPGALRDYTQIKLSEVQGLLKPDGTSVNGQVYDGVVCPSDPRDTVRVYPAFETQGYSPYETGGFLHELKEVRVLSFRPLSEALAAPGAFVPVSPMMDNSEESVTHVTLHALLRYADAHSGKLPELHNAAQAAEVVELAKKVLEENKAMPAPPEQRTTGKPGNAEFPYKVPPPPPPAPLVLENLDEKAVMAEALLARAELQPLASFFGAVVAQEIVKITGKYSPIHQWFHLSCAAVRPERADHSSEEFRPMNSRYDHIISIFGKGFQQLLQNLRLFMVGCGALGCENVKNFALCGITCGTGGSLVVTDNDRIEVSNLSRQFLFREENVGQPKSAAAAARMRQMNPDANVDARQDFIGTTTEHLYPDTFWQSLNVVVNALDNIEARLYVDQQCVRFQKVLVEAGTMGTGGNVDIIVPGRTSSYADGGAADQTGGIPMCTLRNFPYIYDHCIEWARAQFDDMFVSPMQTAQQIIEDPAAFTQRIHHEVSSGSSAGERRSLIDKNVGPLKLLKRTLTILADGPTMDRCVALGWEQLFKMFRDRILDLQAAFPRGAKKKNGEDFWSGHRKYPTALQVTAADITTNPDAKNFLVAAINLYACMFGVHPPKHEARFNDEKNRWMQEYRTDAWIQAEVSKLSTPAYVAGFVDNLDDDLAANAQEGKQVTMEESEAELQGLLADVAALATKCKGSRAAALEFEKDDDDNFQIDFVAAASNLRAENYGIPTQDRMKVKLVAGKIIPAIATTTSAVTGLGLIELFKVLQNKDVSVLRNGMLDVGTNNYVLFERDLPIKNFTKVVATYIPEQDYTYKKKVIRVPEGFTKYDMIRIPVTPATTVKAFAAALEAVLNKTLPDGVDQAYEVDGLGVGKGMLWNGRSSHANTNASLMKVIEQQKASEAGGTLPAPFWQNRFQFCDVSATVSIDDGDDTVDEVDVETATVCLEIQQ
As to the kind of experiment: Leishmania donovani Ubiquitin Activating Enzyme (LdE1). The following applies: 30 µM. The assay is classed as functional.

Assay [3] concerns the target AMP-activated protein kinase, AMPK (Homo sapiens) (UniProt P54646+O43741+P54619+Q9UGJ0+Q9Y478+Q13131+Q9UGI9). As to the kind of experiment: AMP-dependent Kinase enzyme assay. An in vitro enzyme assay that detects ADP turnover that is directly proportional to AMPK activity. This uses naive AMPK that is activated during the assay with MK-8722. As to conditions: 30 µM. The assay is classed as functional.

Assay [4] addresses Sialic acid-binding Ig-like lectin 9 (Homo sapiens) (UniProt Q9Y336). Kind of assay: Hs-Siglec9 ALPHAscreen SOP 20170721. As to conditions: 10 µM. On the technique in general: Alpha assays give light when donor and acceptor beads are brought close together.
Another assay concerns Trypanosoma cruzi. As to the kind of experiment: Trypanosoma cruzi phosphomannomutase and mannose-1-phosphate guanylyltransferase assay. The assay is classed as functional. The following applies: 10 µM.
Assay [5] has as its target T2, Arginase-2, mitochondrial (Homo sapiens) (UniProt P78540).
T2 sequence (whole entry): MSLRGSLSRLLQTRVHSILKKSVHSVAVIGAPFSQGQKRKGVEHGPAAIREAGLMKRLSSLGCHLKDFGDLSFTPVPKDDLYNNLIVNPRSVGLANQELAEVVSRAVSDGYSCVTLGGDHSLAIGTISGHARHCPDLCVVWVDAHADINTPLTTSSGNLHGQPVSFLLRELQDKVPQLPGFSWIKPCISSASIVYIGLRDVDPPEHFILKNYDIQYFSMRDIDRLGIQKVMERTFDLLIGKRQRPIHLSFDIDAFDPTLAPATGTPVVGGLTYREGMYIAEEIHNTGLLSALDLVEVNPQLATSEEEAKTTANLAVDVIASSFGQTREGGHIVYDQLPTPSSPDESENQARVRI
As to the kind of experiment: in vitro enzyme assay to detect the production of urea directly proportional to the activity of Arginase II. Further: in the data most compounds retested in dose-response had high values. The assay is classed as functional. As to conditions: 33.3 µM.

Assay [6] concerns the target T3, Proteasome subunit beta (Trypanosoma cruzi) (UniProt O96673).
T3 sequence (whole entry): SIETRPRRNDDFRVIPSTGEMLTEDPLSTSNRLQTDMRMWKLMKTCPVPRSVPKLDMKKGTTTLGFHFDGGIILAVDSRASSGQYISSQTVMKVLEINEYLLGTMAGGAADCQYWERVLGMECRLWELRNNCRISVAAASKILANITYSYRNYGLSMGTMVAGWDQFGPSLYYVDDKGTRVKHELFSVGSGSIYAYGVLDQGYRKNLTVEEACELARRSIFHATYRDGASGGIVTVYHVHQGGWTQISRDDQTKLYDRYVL
Kind of assay: Trypanosoma cruzi proteasome chymotrypsin-like activity (TcProtChymo) assay. Further: in the data most compounds retested in dose-response had high values. The following applies: 9.37 µM. The assay is classed as functional.

The species entered for another assay is Homo sapiens. As to the kind of experiment: To identify inhibition of the IFN signalling (Jak-Stat) pathway via expression of an eGFP reporter gene under the control of an IFN-stimulated response element (ISRE) containing MxA promoter. The assay is classed as functional. As to conditions: 30 µM.
Assay [7] addresses T4, Tyrosyl-tRNA synthetase, putative (Trypanosoma cruzi (strain CL Brener)) (UniProt Q4DSP6).
T4 sequence (whole entry): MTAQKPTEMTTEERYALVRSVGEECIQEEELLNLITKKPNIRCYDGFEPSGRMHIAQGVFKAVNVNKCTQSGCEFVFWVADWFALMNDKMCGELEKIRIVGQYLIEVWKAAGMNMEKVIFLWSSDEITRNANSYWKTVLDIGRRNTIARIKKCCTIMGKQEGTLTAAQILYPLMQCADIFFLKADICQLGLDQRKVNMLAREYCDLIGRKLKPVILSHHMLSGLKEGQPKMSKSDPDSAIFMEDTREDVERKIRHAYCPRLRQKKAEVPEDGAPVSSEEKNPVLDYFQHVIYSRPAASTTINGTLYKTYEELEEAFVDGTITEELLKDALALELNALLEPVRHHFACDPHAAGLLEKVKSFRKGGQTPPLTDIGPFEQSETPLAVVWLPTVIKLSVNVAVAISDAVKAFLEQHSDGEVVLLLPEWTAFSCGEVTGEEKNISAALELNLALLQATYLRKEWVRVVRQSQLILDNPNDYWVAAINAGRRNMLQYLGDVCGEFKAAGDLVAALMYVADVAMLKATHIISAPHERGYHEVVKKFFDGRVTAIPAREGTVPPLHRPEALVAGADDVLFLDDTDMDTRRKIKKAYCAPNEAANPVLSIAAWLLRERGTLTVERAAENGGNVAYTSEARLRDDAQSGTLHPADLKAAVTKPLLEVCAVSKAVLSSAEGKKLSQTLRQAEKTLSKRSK
As to the kind of experiment: Trypanosoma cruzi tyrosyl tRNA synthetase (TcYRS) _High Tyrosine SOP. Further: in the data most compounds retested in dose-response had high values. The following applies: 30 µM. The assay is classed as functional.

Assay [8] has as its target T4, Tyrosyl-tRNA synthetase, putative (Trypanosoma cruzi (strain CL Brener)). Kind of assay: Trypanosoma cruzi tyrosyl tRNA synthetase (TcYRS) SOP. The assay is classed as functional. As to conditions: 30 µM.
Assay [9] addresses Chromo domain-containing protein 1 (Saccharomyces cerevisiae (strain ATCC 204508 / S288c) (Baker's yeast)) (UniProt P32657). As to the kind of experiment: ScCHD-1 Enzyme Inhibition Assay. Further: in the data most compounds retested in dose-response had high values. As to conditions: 30 µM. The assay is classed as functional.

The structures appear in SMILES notation. For some of these results: Results with a measured potency or affinity are listed apart.

Chain of Protein translocase subunit SecA (Escherichia coli (strain K12)) (P10408 whole entry): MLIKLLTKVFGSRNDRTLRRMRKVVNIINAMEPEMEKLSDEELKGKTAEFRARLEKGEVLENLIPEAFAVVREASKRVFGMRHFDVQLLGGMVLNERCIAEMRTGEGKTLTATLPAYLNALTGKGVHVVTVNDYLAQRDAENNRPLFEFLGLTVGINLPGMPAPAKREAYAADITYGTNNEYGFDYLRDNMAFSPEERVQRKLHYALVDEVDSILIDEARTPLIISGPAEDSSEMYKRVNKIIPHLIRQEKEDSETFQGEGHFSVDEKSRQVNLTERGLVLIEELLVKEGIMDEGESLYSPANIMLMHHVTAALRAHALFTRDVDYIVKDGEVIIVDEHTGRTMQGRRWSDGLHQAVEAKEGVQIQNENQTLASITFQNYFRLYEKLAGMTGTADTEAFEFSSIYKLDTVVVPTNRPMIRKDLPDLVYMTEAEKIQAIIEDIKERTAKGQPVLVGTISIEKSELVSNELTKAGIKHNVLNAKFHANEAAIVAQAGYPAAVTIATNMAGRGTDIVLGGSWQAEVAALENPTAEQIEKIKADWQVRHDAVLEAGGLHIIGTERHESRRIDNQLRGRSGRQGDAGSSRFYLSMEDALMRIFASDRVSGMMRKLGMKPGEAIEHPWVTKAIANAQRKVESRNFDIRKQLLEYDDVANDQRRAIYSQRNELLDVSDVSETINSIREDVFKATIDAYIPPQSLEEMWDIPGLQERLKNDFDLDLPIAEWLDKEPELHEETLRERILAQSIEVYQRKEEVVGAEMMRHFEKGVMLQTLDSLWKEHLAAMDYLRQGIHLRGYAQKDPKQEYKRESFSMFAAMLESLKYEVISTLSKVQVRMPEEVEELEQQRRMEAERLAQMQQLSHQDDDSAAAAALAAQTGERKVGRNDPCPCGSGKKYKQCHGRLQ
Chain of Chromo domain-containing protein 1 (Saccharomyces cerevisiae (strain ATCC 204508 / S288c) (Baker's yeast)) (P32657 whole entry, the tested form may be a part): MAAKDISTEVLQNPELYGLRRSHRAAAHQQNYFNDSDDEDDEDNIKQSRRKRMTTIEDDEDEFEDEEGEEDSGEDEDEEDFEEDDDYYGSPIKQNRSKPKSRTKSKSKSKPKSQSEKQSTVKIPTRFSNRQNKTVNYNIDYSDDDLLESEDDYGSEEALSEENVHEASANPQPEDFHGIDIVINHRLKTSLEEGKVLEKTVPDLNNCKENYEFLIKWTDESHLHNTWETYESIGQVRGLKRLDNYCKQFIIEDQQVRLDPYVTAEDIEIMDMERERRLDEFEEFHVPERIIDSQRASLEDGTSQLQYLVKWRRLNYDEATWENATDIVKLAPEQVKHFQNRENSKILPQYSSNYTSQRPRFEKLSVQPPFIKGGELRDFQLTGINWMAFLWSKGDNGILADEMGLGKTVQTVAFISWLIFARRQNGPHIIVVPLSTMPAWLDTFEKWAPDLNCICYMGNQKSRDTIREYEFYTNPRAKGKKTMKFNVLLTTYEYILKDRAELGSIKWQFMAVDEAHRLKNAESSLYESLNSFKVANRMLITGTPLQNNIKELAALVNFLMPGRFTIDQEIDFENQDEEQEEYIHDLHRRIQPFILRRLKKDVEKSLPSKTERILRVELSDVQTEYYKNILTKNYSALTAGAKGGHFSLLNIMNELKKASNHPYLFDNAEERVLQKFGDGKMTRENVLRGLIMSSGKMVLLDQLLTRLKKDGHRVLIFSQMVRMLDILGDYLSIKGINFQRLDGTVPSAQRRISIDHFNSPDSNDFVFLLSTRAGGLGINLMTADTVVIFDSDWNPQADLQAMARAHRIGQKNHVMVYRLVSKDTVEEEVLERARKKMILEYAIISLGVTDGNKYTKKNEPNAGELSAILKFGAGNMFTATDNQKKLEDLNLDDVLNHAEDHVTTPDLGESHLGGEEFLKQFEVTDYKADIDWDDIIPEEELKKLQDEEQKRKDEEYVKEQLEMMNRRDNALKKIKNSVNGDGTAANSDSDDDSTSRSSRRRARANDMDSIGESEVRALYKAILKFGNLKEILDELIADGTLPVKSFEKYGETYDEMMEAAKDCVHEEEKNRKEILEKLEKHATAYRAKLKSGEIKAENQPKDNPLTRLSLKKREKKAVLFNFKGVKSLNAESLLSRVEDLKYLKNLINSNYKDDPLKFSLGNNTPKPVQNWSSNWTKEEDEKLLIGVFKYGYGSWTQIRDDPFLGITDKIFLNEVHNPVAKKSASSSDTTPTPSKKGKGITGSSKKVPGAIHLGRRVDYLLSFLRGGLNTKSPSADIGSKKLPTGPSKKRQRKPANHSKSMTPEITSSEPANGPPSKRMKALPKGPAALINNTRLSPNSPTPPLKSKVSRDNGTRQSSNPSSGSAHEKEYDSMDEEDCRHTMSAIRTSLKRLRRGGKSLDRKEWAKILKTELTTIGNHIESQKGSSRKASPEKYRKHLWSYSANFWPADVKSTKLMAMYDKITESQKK
Chain of Sialic acid-binding Ig-like lectin 9 (Homo sapiens) (Q9Y336 whole entry): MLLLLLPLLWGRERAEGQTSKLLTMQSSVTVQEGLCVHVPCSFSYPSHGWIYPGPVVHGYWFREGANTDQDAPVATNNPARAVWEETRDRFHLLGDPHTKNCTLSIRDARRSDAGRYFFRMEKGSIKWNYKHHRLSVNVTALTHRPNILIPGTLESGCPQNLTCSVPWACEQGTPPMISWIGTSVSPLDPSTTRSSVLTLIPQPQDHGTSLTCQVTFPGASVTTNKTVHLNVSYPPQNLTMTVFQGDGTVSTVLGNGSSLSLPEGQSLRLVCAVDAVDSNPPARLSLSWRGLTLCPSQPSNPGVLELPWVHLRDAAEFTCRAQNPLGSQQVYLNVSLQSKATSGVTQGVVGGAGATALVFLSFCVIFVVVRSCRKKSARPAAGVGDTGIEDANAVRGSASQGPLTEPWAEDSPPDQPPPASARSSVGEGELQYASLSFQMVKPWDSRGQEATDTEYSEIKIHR

Regarding `CO[C@H]1CN(C(=O)c2ccccn2)[C@@H]2CCCO[C@H]12`, the Percent Effect in [1] is -0.127%; in assay [2] it was -2.7%; in assay [3], 2.92%; in [4] it was 0.754%; in the assay with Trypanosoma cruzi it was -2.25%; in [5] it was 1.59%. The Percent Effect in assay [6] came out at 17.5%; in the assay listed under Homo sapiens, 0.992%; in assay [7] it was 0%; in [8], 5.13%; in assay [9], 3.83%.

`O=C(Cc1cccs1)N1C[C@@H]2COC[C@]2(COc2cccnc2)C1`: the Percent Effect in [1] is -2.91%; in [2], 8.11%; in assay [3], -0.523%; in assay [4] it was -5.15%; in the assay with Trypanosoma cruzi, 7.62%; in assay [5], -1.25%. In addition, the Percent Effect in assay [6] is 8.2%; in the assay filed under Homo sapiens, -12.3%; in assay [7], 7.92%; in [8], 11%; in assay [9], -1.81%.

For `COc1ccc(CCC(=O)NC2CCC(O)CC2)cc1OC` (stereo unspecified), the Percent Effect in [1] was -5.53%; in [2], 13.2%; in assay [3] it was -3.83%; in assay [4], 13%; with Trypanosoma cruzi, -0.654%; in assay [5] it was -3.24%. Further, the Percent Effect is 2.12% in assay [6]; 7.63% in the assay filed under Homo sapiens; 2.46% in assay [7]; 6.17% in assay [8]; -1.04% in assay [9].

`CCn1cnnc1CNC(=O)N1CCN(c2cccc(OC)c2)CC1`: the Percent Effect in [1] is -4.11%; in [2], 20.8%; in [3], -7.68%; in [4], 2.16%; in the assay with Trypanosoma cruzi it was -3.75%; in assay [5], -0.356%. For the same compound, the Percent Effect in assay [6] was 12.3%; in the assay filed under Homo sapiens, 25.9%; in assay [7] it was 12.6%; in [8], 14.6%; in assay [9], -9.3%.

For the compound `c1ccc2c(N3CCCC3Cn3cccn3)ncnc2c1` (stereo unspecified), the Percent Effect in assay [1] is -2.93%; in [2], 21.6%; in [3], -4.33%; in assay [4] it was 6.84%; in the assay with Trypanosoma cruzi, 2.88%; in [5] it was 2.77%. Also, the Percent Effect was 10.2% in assay [6]; 50.9% in the assay listed under Homo sapiens; 6.93% in assay [7]; 28.1% in [8]; -8.26% in assay [9].

In the case of `CCc1cc(=O)[nH]c2nnc(SCC(=O)OC)n12`, the Percent Effect in [1] is 0.274%; in assay [2], 16.4%; in [3] it was -5.37%; in [4], -14.2%; in the assay on Trypanosoma cruzi, 3.72%; in [5] it was 18.2%. Moreover, the Percent Effect in [6] was 15.6%; in the assay filed under Homo sapiens, -0.951%; in [7], 6.45%; in assay [8] it was 17.5%; in assay [9], -6.44%.

Turning to `COc1ccccc1C(=O)NC(C)CC(=O)O` (stereo unspecified), the Percent Effect was -6.61% in assay [1]; 11.4% in [2]; 1.36% in assay [3]; -1.14% in [4]; 1.74% in the assay on Trypanosoma cruzi; 1.07% in [5]. The Percent Effect was 2.92% in assay [6]; 12.6% in the assay listed under Homo sapiens; 5.21% in assay [7]; 15.2% in assay [8]; -12.9% in [9].

On to `COc1ccc(CN2C[C@@H]3COC[C@]3(COc3cccnc3)C2)cc1`, for which the Percent Effect in assay [1] is -1.95%; in assay [2] it was 0%; in assay [3] it was 3.5%; in [4] it was -0.202%; with Trypanosoma cruzi, 3.12%; in assay [5], -0.417%. The Percent Effect in assay [6] is 4.14%; in the assay filed under Homo sapiens, -15.2%; in assay [7] it was 0%; in assay [8], 6.1%; in assay [9] it was -0.593%.

With `CC(C)c1nn(C)c(N(C)C)c1CNCC(O)c1ccccc1F` (stereo unspecified), the Percent Effect in assay [1] is -3.41%; in [2], 18.2%; in assay [3], -14.7%; in assay [4], 3.26%; in the assay on Trypanosoma cruzi, 0.562%; in assay [5], -1.07%. The Percent Effect in assay [6] was 4.39%; in the assay filed under Homo sapiens, 10.4%; in assay [7] it was 6.8%; in assay [8], 7.32%; in [9], -8.47%.

With `Cc1nn(C)c(N2CCOCC2)c1CNC1CCN(C(C)(C)C)CC1`, the Percent Effect in assay [1] is -2.55%; in assay [2], 20.2%; in assay [3], -9.63%; in assay [4], -2.51%; with Trypanosoma cruzi it was -1.42%; in [5], -0.38%. Further, the Percent Effect in [6] was 13.5%; in the assay filed under Homo sapiens it was 10.5%; in assay [7] it was 5.42%; in assay [8] it was 16.5%; in [9], -4.24%.

In the case of `O=C1C(NS(=O)(=O)c2cc(F)cc(F)c2)CCN1Cc1ccccc1` (stereo unspecified), the Percent Effect in [1] was -4.38%; in assay [2] it was 12.7%; in assay [3], -1.14%; in [4], -3.2%; with Trypanosoma cruzi it was 6.52%; in assay [5], 1.52%. Moreover, the Percent Effect in assay [6] is 13.7%; in the assay filed under Homo sapiens it was 0.58%; in assay [7], 6.4%; in assay [8], 1.27%; in [9], -7.02%.

The record behind these values is ChEMBL document CHEMBL3988442, “University of Dundee, Small-Polar-MMV Screening Library” (2021).
